Data taken from paper PMC7862700, “An all-to-all approach to the identification of sequence-specific readers for epigenetic DNA modifications on cytosine”.

Columns and labels:
Assay in all cases: DAPPL (digital affinity profiling via proximity ligation, sequencing); 10 mM Tris-HCl pH 7.5, 50 mM NaCl, 1 mM DTT, 4% glycerol, room temperature, 30 min; GST-TFs on glutathione beads, 16-mer random dsDNA library, 0.1% formaldehyde crosslink after washing; high values mean tight binding
FLI1 = target: T1, FLI1 (Homo sapiens, UniProt Q01543 1-452); details: protein: recombinant; tags: N-terminal GST; dsDNA, one strand shown
T1 sequence: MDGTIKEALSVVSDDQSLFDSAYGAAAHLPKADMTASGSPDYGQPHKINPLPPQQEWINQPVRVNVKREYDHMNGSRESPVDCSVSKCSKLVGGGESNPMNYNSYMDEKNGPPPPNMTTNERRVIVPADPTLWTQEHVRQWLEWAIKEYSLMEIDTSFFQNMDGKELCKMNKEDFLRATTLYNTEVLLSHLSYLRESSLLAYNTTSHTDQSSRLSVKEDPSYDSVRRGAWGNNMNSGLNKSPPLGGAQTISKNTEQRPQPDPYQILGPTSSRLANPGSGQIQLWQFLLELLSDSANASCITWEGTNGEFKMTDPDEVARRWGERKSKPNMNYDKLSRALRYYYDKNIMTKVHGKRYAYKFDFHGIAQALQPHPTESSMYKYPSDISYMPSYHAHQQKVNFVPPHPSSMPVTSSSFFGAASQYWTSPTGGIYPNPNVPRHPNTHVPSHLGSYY
Procedure, shortened: (§1)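 Pools were built from human transcription factors expressed in yeast as GST fusions, captured on glutathione beads and DNA-barcoded, along with a tag-only sample. Incubation with 200 nmole of a 16-mer random double-stranded DNA library lasted 30 min at room temperature in Tris/NaCl/DTT/glycerol buffer, and was followed by washing, 0.1% formaldehyde crosslinking, proximity ligation, PCR amplification and Illumina NextSeq500 sequencing. Binding signal is the quotient of each hexamer's read frequency for a factor and its frequency for the tag-only sample.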

ELK1 = target: T2, ELK1 (Homo sapiens, UniProt P19419 1-428); details: protein: recombinant; tags: N-terminal GST; dsDNA, one strand shown
T2 sequence: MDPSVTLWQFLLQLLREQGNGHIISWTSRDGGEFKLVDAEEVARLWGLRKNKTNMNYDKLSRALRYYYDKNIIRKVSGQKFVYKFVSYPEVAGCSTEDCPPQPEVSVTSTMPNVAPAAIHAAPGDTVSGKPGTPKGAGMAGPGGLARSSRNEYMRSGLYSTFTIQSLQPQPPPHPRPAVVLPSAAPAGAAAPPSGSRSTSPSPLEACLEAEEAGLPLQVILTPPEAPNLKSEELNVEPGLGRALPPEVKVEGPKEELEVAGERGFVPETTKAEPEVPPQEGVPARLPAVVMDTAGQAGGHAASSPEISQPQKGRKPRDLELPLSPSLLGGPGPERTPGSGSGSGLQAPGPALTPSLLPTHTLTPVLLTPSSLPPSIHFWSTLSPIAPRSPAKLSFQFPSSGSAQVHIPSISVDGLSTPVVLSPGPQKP
Procedure, shortened: as §1

GABPA = target: T3, GABPA (Homo sapiens, UniProt Q06546 1-454); details: protein: recombinant; tags: N-terminal GST; dsDNA, one strand shown
T3 sequence: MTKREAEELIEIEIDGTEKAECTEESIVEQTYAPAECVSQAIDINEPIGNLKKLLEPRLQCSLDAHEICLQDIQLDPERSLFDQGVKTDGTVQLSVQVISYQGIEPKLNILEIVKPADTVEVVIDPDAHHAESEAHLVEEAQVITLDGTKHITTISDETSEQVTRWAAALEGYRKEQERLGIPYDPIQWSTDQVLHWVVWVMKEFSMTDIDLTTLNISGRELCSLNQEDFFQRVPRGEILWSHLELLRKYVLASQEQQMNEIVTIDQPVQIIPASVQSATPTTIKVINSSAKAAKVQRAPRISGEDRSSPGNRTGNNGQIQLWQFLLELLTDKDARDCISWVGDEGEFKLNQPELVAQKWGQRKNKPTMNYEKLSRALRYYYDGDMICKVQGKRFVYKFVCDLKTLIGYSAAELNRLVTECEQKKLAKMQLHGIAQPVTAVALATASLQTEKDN
Procedure, shortened: as §1

ERG = target: T4, ERG (Homo sapiens, UniProt P11308 1-479); details: protein: recombinant; tags: N-terminal GST; dsDNA, one strand shown
T4 sequence: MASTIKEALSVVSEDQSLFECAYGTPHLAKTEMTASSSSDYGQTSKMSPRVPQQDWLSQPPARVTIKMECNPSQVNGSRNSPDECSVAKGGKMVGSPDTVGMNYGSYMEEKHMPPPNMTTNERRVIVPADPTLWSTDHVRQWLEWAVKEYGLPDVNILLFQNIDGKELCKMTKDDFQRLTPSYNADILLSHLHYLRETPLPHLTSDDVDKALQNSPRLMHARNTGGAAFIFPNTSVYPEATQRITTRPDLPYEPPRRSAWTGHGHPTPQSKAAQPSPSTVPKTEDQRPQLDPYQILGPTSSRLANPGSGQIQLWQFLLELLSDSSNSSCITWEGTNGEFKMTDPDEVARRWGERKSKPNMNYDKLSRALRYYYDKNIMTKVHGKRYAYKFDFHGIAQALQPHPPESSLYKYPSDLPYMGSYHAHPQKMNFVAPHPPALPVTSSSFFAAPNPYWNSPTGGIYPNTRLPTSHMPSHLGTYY
Procedure, shortened: as §1

ELF1 = ELF1 (Homo sapiens, UniProt P32519 1-619); details: protein: recombinant; tags: N-terminal GST; dsDNA, one strand shown
Sequence of ELF1 (P32519 whole entry): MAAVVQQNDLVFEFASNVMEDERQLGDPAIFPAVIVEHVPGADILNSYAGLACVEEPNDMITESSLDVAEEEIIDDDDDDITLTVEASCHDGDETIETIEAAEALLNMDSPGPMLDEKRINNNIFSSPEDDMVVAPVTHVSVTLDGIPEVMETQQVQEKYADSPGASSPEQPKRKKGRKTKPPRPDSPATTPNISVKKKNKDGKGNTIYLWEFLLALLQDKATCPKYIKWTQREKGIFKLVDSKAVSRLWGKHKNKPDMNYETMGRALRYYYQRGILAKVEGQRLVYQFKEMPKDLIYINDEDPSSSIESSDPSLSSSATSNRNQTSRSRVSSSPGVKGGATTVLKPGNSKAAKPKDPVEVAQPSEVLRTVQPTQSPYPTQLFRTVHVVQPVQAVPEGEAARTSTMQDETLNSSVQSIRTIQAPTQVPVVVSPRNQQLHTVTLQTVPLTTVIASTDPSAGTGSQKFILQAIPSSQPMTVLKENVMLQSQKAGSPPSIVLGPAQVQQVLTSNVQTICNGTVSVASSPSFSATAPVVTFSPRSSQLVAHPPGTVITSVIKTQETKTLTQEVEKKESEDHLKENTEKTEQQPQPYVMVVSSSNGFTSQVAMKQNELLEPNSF
Procedure, shortened: as §1

EHF = target: T5, EHF (Homo sapiens, UniProt Q9NZC4 1-300); details: protein: recombinant; tags: N-terminal GST; dsDNA, one strand shown
T5 sequence: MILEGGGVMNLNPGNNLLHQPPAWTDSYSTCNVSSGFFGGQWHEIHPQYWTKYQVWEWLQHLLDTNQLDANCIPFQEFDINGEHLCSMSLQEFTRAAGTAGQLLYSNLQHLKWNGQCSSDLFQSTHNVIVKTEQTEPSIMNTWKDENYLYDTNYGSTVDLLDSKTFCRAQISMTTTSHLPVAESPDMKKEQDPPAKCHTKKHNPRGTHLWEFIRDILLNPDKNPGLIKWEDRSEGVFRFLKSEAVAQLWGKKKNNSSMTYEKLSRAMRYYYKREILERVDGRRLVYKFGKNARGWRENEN
Procedure, shortened: as §1

SPI1 = SPI1 (Homo sapiens, UniProt P17947 1-270); details: protein: recombinant; tags: N-terminal GST; dsDNA, one strand shown
Procedure, shortened: as §1

SPIB = SPIB (Homo sapiens, UniProt Q01892 1-262); details: protein: recombinant; tags: N-terminal GST; dsDNA, one strand shown
Sequence of SPIB (Q01892 whole entry): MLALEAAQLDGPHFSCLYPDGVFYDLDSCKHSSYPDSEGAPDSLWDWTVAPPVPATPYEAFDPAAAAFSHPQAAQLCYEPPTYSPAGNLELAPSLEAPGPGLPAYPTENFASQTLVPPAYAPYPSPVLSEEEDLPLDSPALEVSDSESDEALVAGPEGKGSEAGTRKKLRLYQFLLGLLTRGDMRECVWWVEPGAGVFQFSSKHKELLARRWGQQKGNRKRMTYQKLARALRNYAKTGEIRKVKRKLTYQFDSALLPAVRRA
Procedure, shortened: as §1

ELK3 = target: T6, ELK3 (Homo sapiens, UniProt P41970 1-407); details: protein: recombinant; tags: N-terminal GST; dsDNA, one strand shown
T6 sequence: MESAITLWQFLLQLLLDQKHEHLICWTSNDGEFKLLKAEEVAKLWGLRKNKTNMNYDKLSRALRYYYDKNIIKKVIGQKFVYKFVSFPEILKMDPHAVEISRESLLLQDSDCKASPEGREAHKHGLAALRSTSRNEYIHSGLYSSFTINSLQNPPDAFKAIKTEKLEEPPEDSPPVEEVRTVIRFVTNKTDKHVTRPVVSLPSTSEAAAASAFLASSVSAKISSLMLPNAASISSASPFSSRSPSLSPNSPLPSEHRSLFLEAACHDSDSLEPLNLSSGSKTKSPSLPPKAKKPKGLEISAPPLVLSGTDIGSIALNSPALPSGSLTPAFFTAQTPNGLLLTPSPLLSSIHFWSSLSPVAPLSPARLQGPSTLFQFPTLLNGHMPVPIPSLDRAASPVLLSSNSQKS
Procedure, shortened: as §1

FEV = target: T7, FEV (Homo sapiens, UniProt Q99581 1-238); details: protein: recombinant; tags: N-terminal GST; dsDNA, one strand shown
T7 sequence: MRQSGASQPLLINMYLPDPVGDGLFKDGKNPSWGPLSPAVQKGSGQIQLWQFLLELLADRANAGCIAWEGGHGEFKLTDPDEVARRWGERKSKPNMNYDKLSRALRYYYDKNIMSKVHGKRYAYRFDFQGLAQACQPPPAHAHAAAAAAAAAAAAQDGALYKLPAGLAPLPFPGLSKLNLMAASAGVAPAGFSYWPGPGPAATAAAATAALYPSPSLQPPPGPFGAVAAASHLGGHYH
Procedure, shortened: as §1

ETV5 = ETV5 (Homo sapiens, UniProt P41161 1-510); details: protein: recombinant; tags: N-terminal GST; dsDNA, one strand shown
Sequence of ETV5 (P41161 whole entry): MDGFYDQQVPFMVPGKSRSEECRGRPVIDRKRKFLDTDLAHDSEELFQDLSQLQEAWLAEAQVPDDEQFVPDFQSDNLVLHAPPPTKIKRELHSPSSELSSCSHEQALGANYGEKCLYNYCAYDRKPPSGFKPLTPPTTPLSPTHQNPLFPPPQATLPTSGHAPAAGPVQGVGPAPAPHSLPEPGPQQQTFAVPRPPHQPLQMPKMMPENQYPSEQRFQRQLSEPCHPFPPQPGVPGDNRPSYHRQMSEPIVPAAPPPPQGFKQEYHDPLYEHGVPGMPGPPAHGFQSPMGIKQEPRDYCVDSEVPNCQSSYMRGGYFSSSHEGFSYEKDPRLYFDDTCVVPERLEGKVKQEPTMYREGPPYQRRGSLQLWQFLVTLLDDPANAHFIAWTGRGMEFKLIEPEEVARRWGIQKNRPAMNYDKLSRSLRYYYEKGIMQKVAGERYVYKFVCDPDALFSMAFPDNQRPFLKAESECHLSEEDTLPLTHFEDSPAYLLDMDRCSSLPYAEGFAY
Procedure, shortened: as §1

HSF1 = HSF1 (Homo sapiens, UniProt Q00613 1-529); details: protein: recombinant; tags: N-terminal GST; chain copies: 3; dsDNA, one strand shown
Sequence of HSF1 (Q00613 whole entry): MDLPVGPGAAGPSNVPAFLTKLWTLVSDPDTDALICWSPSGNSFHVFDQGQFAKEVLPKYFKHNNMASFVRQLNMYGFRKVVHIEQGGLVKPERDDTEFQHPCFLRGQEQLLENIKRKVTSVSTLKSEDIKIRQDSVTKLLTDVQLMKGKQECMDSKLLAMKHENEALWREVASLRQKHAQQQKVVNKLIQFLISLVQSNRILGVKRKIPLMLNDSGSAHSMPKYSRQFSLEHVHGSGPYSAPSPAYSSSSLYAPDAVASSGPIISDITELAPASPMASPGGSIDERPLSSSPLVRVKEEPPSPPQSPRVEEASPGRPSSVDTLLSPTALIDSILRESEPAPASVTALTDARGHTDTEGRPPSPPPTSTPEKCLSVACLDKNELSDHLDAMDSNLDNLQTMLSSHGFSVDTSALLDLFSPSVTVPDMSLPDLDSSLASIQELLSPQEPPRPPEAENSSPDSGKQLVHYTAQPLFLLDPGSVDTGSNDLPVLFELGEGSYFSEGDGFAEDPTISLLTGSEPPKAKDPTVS
Procedure, shortened: as §1

SPIC = target: T8, SPIC (Homo sapiens, UniProt Q8N5J4 1-248); details: protein: recombinant; tags: N-terminal GST; dsDNA, one strand shown
T8 sequence: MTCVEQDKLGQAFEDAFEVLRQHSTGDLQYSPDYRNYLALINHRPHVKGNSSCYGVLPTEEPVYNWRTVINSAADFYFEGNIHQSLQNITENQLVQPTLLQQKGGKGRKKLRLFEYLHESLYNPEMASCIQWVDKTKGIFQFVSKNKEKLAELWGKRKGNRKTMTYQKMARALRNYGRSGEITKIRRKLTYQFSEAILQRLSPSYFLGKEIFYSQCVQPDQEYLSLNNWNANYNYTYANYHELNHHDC
Procedure, shortened: as §1

ELF4 = ELF4 (Homo sapiens, UniProt Q99607 1-663); details: protein: recombinant; tags: N-terminal GST; dsDNA, one strand shown
Sequence of ELF4 (Q99607 whole entry): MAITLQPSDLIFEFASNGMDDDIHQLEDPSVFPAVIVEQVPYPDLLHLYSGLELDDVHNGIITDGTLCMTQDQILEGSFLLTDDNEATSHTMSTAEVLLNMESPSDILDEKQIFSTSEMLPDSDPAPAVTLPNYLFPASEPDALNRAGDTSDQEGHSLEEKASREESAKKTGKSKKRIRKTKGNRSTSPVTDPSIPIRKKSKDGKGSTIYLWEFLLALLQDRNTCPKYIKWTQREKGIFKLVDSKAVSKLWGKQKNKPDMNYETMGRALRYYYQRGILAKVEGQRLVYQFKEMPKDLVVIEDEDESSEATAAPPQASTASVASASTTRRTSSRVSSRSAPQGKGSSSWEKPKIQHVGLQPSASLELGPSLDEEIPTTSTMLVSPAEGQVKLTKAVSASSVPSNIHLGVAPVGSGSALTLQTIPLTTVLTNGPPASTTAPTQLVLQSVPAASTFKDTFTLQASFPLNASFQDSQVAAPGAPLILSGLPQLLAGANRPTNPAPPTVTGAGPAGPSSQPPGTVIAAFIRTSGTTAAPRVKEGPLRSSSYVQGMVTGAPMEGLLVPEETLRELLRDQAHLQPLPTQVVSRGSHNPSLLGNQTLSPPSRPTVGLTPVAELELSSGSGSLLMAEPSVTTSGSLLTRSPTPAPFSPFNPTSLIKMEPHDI
Procedure, shortened: as §1

ELK4 = target: T9, ELK4 (Homo sapiens, UniProt P28324-2 1-405); details: protein: recombinant; tags: N-terminal GST; dsDNA, one strand shown
T9 sequence: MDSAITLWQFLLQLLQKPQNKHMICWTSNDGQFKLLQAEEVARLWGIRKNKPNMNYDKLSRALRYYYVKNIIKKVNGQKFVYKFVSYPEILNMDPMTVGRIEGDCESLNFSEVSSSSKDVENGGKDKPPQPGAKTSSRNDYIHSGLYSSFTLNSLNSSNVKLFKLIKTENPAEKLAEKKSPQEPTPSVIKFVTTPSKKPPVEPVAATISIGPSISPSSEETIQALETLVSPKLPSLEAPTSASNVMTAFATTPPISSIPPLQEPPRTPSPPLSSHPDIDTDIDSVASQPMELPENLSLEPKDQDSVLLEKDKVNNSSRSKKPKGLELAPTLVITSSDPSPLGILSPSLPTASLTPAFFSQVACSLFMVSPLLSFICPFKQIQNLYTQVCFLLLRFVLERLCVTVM
Procedure, shortened: as §1

ETV2 = target: T10, ETV2 (Homo sapiens, UniProt O00321 1-342); details: protein: recombinant; tags: N-terminal GST; dsDNA, one strand shown
T10 sequence: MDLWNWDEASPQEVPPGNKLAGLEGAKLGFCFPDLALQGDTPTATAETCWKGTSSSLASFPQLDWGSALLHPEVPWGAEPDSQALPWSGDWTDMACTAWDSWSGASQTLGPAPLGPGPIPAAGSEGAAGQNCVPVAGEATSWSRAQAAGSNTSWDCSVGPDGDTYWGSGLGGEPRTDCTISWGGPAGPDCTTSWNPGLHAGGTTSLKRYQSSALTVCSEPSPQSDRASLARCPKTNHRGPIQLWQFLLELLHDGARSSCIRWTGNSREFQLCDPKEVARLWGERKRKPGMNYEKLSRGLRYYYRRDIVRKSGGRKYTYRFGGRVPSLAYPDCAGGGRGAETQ
Procedure, shortened: as §1

ELF3 = target: T11, ELF3 (Homo sapiens, UniProt P78545 1-371); details: protein: recombinant; tags: N-terminal GST; dsDNA, one strand shown
T11 sequence: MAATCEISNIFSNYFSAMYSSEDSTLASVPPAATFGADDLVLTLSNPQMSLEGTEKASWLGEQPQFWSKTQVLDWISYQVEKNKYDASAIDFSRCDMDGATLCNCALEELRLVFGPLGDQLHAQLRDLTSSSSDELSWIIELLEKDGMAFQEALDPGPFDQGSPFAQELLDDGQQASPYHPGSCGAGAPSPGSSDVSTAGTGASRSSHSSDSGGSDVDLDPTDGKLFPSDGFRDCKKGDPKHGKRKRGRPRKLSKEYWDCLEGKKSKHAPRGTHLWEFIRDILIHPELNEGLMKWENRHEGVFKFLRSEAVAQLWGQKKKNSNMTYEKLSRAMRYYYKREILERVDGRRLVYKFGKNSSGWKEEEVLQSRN
Procedure, shortened: as §1

CRX = CRX (Homo sapiens, UniProt O43186 1-299); details: protein: recombinant; tags: N-terminal GST; dsDNA, one strand shown
Sequence of CRX (O43186 whole entry): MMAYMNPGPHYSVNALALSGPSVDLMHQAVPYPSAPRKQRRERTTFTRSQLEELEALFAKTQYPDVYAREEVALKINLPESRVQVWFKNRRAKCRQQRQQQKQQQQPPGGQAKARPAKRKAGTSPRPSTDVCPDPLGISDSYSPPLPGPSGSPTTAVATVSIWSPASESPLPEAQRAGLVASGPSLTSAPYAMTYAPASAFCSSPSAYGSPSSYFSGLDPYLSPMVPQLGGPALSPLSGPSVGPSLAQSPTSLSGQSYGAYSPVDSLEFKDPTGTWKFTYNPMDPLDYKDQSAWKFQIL
Procedure, shortened: as §1

ETV1 = ETV1 (Homo sapiens, UniProt P50549 1-477); details: protein: recombinant; tags: N-terminal GST; dsDNA, one strand shown
Sequence of ETV1 (P50549 whole entry): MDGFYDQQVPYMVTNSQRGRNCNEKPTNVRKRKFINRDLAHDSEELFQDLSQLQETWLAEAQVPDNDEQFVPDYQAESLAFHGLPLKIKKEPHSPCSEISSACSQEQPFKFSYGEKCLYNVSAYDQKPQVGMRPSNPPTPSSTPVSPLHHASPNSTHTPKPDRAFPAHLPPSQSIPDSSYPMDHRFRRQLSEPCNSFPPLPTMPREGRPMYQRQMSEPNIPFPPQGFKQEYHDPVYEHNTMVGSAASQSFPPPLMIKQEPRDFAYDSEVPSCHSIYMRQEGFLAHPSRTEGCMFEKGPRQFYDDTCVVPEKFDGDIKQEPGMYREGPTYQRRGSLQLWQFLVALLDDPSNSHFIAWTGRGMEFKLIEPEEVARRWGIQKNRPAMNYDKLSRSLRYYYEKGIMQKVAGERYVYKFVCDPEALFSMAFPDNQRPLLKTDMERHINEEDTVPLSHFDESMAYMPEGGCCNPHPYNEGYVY
Procedure, shortened: as §1

Sequence: ACTTAC
- binding signal (FLI1): 1.14 fold enrichment (6-mer frequency, TF over GST control)
- binding signal (ELK1): 1.17 fold enrichment (6-mer frequency, TF over GST control)
- binding signal (GABPA): 1.2 fold enrichment (6-mer frequency, TF over GST control)
- binding signal (ERG): 1.1 fold enrichment (6-mer frequency, TF over GST control)
- binding signal (ELF1): 1.18 fold enrichment (6-mer frequency, TF over GST control)
- binding signal (EHF): 1.28 fold enrichment (6-mer frequency, TF over GST control)
- binding signal (SPI1): 1.27 fold enrichment (6-mer frequency, TF over GST control)
- binding signal (SPIB): 1.1 fold enrichment (6-mer frequency, TF over GST control)
- binding signal (ELK3): 1.12 fold enrichment (6-mer frequency, TF over GST control)
- binding signal (FEV): 1.09 fold enrichment (6-mer frequency, TF over GST control)
- binding signal (ETV5): 1.17 fold enrichment (6-mer frequency, TF over GST control)
- binding signal (HSF1): 1.15 fold enrichment (6-mer frequency, TF over GST control)
- binding signal (SPIC): 1.1 fold enrichment (6-mer frequency, TF over GST control)
- binding signal (ELF4): 1.24 fold enrichment (6-mer frequency, TF over GST control)
- binding signal (ELK4): 1.12 fold enrichment (6-mer frequency, TF over GST control)
- binding signal (ETV2): 1.06 fold enrichment (6-mer frequency, TF over GST control)
- binding signal (ELF3): 1.23 fold enrichment (6-mer frequency, TF over GST control)
- binding signal (CRX): 1.42 fold enrichment (6-mer frequency, TF over GST control)
- binding signal (ETV1): 1.16 fold enrichment (6-mer frequency, TF over GST control)
